CYP2C9 inh: inhibitors of human CYP2C9; hit rate 20% among 96,000; CYP2C9 Supersomes, luciferin-H conversion, luminescence; P11712; AID 777; inhibition, % at 5 µM;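 active = blocking of liver enzyme CYP2C9 beyond about 50% at 5 µM, limit read from the data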
CYP2C9 act: increases human cytochrome P450 2C9 activity. P11712. recombinant CYP2C9, luciferin-H conversion, luminescence; active compounds read high; factor 1 = untreated enzyme, 0 = blocked. activation factor at 5 µM. hit rate 1.4% among 96,000;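 active = activation factor of 2 or more for CYP2C9 at a 5 µM dose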;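 note: 0 = sulfaphenazole-blocked wells and 1 = vehicle-only wells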
CYP2C19 inhib: inhibitors of human CYP2C19 | inhibition, % at 5 µM | CYP2C19 Supersomes, luciferin-H EGE luminescence, 30 min | hit rate 21% among 96,000;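 active = CYP2C19 inhibition above a set limit at 5 µM in the primary screen, cut at about 50% in these data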;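 note: plate controls were negative control wells for no effect and 2.5 mM tranylcypromine positive control for full effect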
Cav3 T inh: human Cav3.2 channel inhibition, primary screen. O95180. Cav3.2-expressing cells, Fluo-4 calcium fluorescence FDSS; active compounds read low. B-score at 10 µM. hit rate 4% among 100,000;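 active = single-dose well whose peak fluorescence ratio is a statistical outlier from its plate by either plate-standardised score or position-corrected B-score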
CYP2C19 activ: cytochrome P450 2C19 (human) activation | P33261 | recombinant CYP2C19, luciferin-H EGE luminescence; active compounds read high; 0 = fully inhibited enzyme, 1 = untreated enzyme | activation factor at 5 µM | 96,000 tested, under 10 active;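 active = activation factor of at least 2 at 5 µM in the primary screen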;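 note: 0 = wells with 2.5 mM tranylcypromine and 1 = vehicle-only wells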
An asterisk follows results filed as active; nt = no result shown. Rows were chosen to be rich in hits. Some 27% of all compounds tested hit in one or more screens of this group.

SMILES | CYP2C9 inh | CYP2C9 act | CYP2C19 inhib | Cav3 T inh | CYP2C19 activ
Cc1cc(NC(=O)CSc2nc3ccccc3c(=O)n2CCCC(=O)NCc2ccccc2)n[nH]1 | 78* | 0.2 | 87* | 0.031 | 0.1
Cc1occc1-c1nnc(SCC(=O)Nc2nc3ccccc3s2)o1 | 75* | 0.2 | 79* | 0.67 | 0.2
COc1ccc(NC2=NCC(=O)N2c2ccccc2)c(OC)c1 | 52* | 0.5 | 64* | -0.45 | 0.4
CCCCCCNC(=O)CC(c1ccccc1)c1cc(Br)ccc1O (stereo not given) | nt | nt | nt | -5.9* | nt
Cc1cccc(CN2C(=O)[C@H]3Cc4c([nH]c5ccccc45)C(C)(C)N3C2=O)c1 | nt | nt | nt | -1.1 | nt
Cn1c(SCC(=O)NCc2ccccc2)nnc1C1CC1 | -8 | 1.1 | 1 | 0.017 | 1
Cc1cc2cc(C(c3nnnn3Cc3ccccc3)N3CCc4ccccc43)c(=O)[nH]c2cc1C (stereo not given) | 68* | 0.3 | 33 | nt | 0.7
CCn1c(COc2ccc(C)cc2)nnc1SCc1nc2ccccc2[nH]1 | 45 | 0.6 | 29 | -0.73 | 0.7
COc1c(C)cccc1C(=O)Nc1ccc(CN2CCOCC2)cc1 | -13 | 1.1 | 33 | 0.84 | 0.7
Cc1c(C(=O)OCCOc2ccccc2)[nH]c2c1C(=O)CCC2 | 91* | 0.1 | 91* | -0.51 | 0.1
CCCCOC(=O)Nc1nnc(-c2ccccc2OC)s1 | -323 | 4.2* | 13 | 0.27 | 0.9
CCOC(=O)N1CCN(CC(O)COC2CC(C)CCC2C(C)C)CC1 (stereo not given) | 48 | 0.5 | 57* | -1.6 | 0.4
CCOC(=O)Cn1c(C)nc2ccccc21 | -5 | 1.1 | 8 | -0.67 | 0.9
Cn1nnnc1SCC(=O)Nc1ccccc1Cc1ccccc1 | 58* | 0.4 | 55* | 0.042 | 0.4
O=C(CC1NC2CCCCC2NC1=O)Nc1cccc(C(F)(F)F)c1 (stereo not given) | -19 | 1.2 | -16 | 0.47 | 1.2
CC(CNC(=O)c1cc(Cl)ccc1[N+](=O)[O-])NC(=O)c1cc(Cl)ccc1[N+](=O)[O-] (stereo not given) | 3 | 1 | 7 | -0.4 | 0.9
Cc1ccc(NC(=O)CN(C)S(=O)(=O)c2cccc3cccnc23)cc1 | 78* | 0.2 | 41 | 0.97 | 0.6
Cc1cccc(C)c1NC(=O)C(c1ccccc1)N1CCC1=O (stereo not given) | -14 | 1.1 | -5 | 0.58 | 1.1
CSc1nc(N(C)NC(=O)c2ccccc2)c2ccccc2n1 | 65* | 0.3 | 88* | -2.6 | 0.1
Cc1ccc(S(=O)(=O)c2nc(N3CCOCC3)sc2Cl)cc1 | 6 | 0.9 | 36 | -0.12 | 0.6
CC(C)(C)CC(C)(C)Nc1c(-c2ccc(O)cc2)nc2cnccn12 | nt | nt | nt | -0.9 | nt
C=CCN(c1ccc(C(=O)NCCc2ccccc2)cc1)S(C)(=O)=O | -10 | 1.1 | 10 | 0.57 | 0.9
CC(C)NC(=O)CSc1nnc(-c2ccc(C(C)(C)C)cc2)n1C | nt | nt | nt | 0.021 | nt
O=C(CSc1ccc(Cl)cc1Cl)N1CCC(c2nc3ccccc3s2)CC1 | 58* | 0.4 | 55* | -1.4 | 0.5
Cc1c(C(=O)OCC2CCCO2)[nH]c2c1C(=O)CC(c1ccco1)C2 (stereo not given) | 92* | 0.1 | 69* | nt | 0.3
SMILES | CYP2C9 inh | CYP2C9 act | CYP2C19 inhib | Cav3 T inh | CYP2C19 activ
Cc1cccc(OCCCCc2c(C)n[nH]c2C)c1 | 76* | 0.2 | 89* | -5.8* | 0.1
Cc1nc(-c2ccccn2)sc1C(=O)Nc1ccc(F)cc1 | -114 | 2.1* | 10 | -1.2 | 0.9
COCCNC(=O)c1cc2oc3ccccc3c2n1C | 79* | 0.2 | 90* | 0.14 | 0.1
C=CCOC(=O)CSCC(NC(=O)OC(C)(C)C)C(=O)OCC (stereo not given) | 45 | 0.5 | 58* | nt | 0.4
O=C(CN1C(=O)c2ccccc2S1(=O)=O)NCCSc1ccccc1 | 64* | 0.4 | 79* | 0.73 | 0.2
COCC(=O)Nc1cccc(C(F)(F)F)c1 | 20 | 0.8 | 23 | 0.011 | 0.8
Cc1c(N=Cc2ccc(Cl)o2)c(=O)n(-c2ccccc2)n1C | 6 | 0.9 | 7 | 0.72 | 0.9
c1ccc(Oc2cccc(OCCCn3cncn3)c2)cc1 | 94* | 0.1 | 100* | -0.88 | 0
Cn1c(-c2ccc3ccccc3n2)nc2cnccc21 | 54* | 0.5 | 88* | 0.44 | 0.1
O=C(CSc1nnc(-c2cccs2)n1-c1ccccc1)NCc1ccc2c(c1)OCO2 | 92* | 0.1 | 68* | -0.99 | 0.3
COC(=O)c1ccc(Cn2nc(C(F)(F)F)cc2C)cc1 | 27 | 0.7 | 69* | -0.49 | 0.3
O=S(=O)(c1ccc2c(c1)OCCO2)N1CCC(n2nnc3cc(F)ccc32)CC1 | nt | nt | nt | 0.45 | nt
CC(=O)NC(NC(C)=O)c1ccc(Br)cc1 | 0 | 1 | -7 | 0.6 | 1.1
O=C(Nc1cccn(Cc2ccccc2)c1=O)NC1CCCCC1 | 31 | 0.7 | 32 | -1.6 | 0.7
CCN1C(=O)N(C)C2(c3ccccc3)N(C)C(=O)N(C)C12c1ccccc1 (stereo not given) | -6 | 1.1 | -12 | 0.48 | 1.1
CCn1nnc(-c2ccccc2NS(=O)(=O)c2ccc(C(=O)OC)cc2)n1 | 73* | 0.3 | 98* | -1.9 | 0
CCN(c1ccccc1)S(=O)(=O)c1ccc(NCC2COc3ccccc3O2)nc1 (stereo not given) | 84* | 0.2 | 52* | -4.8* | 0.5
O=S(=O)(c1ccc(Cl)cc1)N1CCC(N2CCCCCC2)CC1 | -16 | 1.2 | -4 | 0.91 | 1
COC(=O)C1=C(C)NC2=C(C(=O)CC(C)(C)C2)C1c1cn(Cc2ccc(Br)cc2)nc1-c1ccccc1 (stereo not given) | 71* | 0.3 | 35 | -4.7* | 0.7
Cn1c(SCC(=O)c2ccccc2)nc2cccnc21 | 43 | 0.6 | 72* | 0.75 | 0.3
COc1ccc(CCNS(=O)(=O)c2cccs2)cc1 | 90* | 0.1 | 99* | -0.25 | 0
CCN1C2=NCCCN2c2cc(C)c(C)cc21 | -10 | 1.1 | -14 | -1.4 | 1.1
CN1CCN(c2ccc([N+](=O)[O-])c(-n3nc(-c4ccccc4)c4ccccc4c3=O)c2)CC1 | 45 | 0.5 | 20 | 0.23 | 0.8
Cc1ccc(C(=O)O)cc1-c1ccc(/C=C2/NC(=O)N(c3ccccc3)C2=O)o1 | 2 | 1 | -2 | 0.89 | 1
COC(=O)c1ccc(C2C(Oc3ccc(OC)cc3)C(=O)N2CCc2ccc(F)cc2)cc1 (stereo not given) | 25 | 0.7 | 56* | -0.96 | 0.4
CC(C)(C)C(=O)Nc1cccc(-c2nc3ccccc3[nH]2)c1 | 85* | 0.1 | 53* | -1.3 | 0.5
CCOC(=O)c1[nH]c2ccc(OC)cc2c1N=CN(C)C | 11 | 0.9 | 7 | 0.06 | 0.9
CC(C)C(c1nnnn1Cc1ccco1)N1CCN(c2cccc(Cl)c2)CC1 (stereo not given) | 70* | 0.3 | 81* | -3.8* | 0.2
